± gives the standard deviation.

The assay deals with MILI (PIWIL2) piRISC loaded with piRNA #1 (26 nt). Nature of the assay: pre-steady-state target cleavage rate (min^-1); guide: piRNA #1 5'p-UGAGGUAGUAGGUUGUAUAGUAUCCA; MIWI and MILI are mouse PIWI proteins and EfPiwi is from a freshwater sponge; tags in brackets are library labels; higher = faster piRNA-guided slicing of the target. Particulars: auxiliary factor: 500 nM mouse GTSF1. An outline of the steps: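 The pre-steady-state cleavage rate was obtained by Cleave-'n-Seq with a burst-and-steady-state fit. A transcribed, DNA-blocked target RNA library (0.1 nM) was mixed with 1 nM active affinity-purified piRISC carrying one synthetic guide, with or without 500 nM GTSF1 partner protein, in HEPES–potassium acetate buffer at 33 °C for 0–8 or 0–960 min. Uncleaved targets were sequenced and normalised to depth and to weakly complementary targets, with three trials pooled and k3 capped at 0.0001 min^-1.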
GGAGACCUAUGAUAUGUACCUACAACCUGA: the “pre-steady-state target cleavage rate” value was less than 0.0001.
Take GGAGACCAUACUAUAGAUCCUACUACCUCA: the “pre-steady-state target cleavage rate” value was determined as 0.229 ± 0.026.
With GGAGACCUAUCUAUUCAACCUACUACCUGA, the “pre-steady-state target cleavage rate” value worked out at 0.0654 ± 0.014.
On to GGAGACCUAACUAUACAACCUACUAGCCUCA, for which the “pre-steady-state target cleavage rate” value is 0.186 ± 0.035.
The result for GGAGACCUAUGAUAUGUACCUAGUACCUCA reads less than 0.0001.
Take GGAGUGGAUACUAUAGUACCUACUACCUCA: the “pre-steady-state target cleavage rate” value stood at 0.161 ± 0.012.
For the sequence GGAGACCUAUGAUUACAACCUACUCCCUCA, the “pre-steady-state target cleavage rate” value turned out to be 0.00393 ± 0.0029.
On to GGAGACCUAUGUAUACAGCCUACUACCUCA, for which the “pre-steady-state target cleavage rate” value was determined as 0.0196 ± 0.0053.
For the sequence GGAGACCUUACUAUAAAACCUACUACCUCA, the “pre-steady-state target cleavage rate” value amounted to 0.16 ± 0.019.
On to GGAGACCUAUCUAUACAACCUACUACGUGA, for which the “pre-steady-state target cleavage rate” value was found to be 0.0608 ± 0.013.
GGAGACCUAUCUAUACUUGCUACUACCUCA: the “pre-steady-state target cleavage rate” value is 0.0151 ± 0.0031.
The value for GGAGACCUUACUAUACAACCUACAUACCUCA was 0.157 ± 0.011; that for GGAGACCUUACUUUACAACGUACUACCUCA was 0.0199 ± 0.0047.
On to GGAGACCUUACUAUACAACCUACUACUCA, for which the “pre-steady-state target cleavage rate” value amounted to 0.216 ± 0.025.
The value for GGAGACCUAUCUAUUCAUCCUACUACCUCA was 0.172 ± 0.021; that for GGAGACCUAACUAAACAAGCUACUACCUCA was 0.15 ± 0.02; that for GGAGACCUAUGAAUACAACCUACUUACCUCA was 0.00968 ± 0.0023.
As for GGAGACCUAUGUAUACAACCUCACUACCUCA, the “pre-steady-state target cleavage rate” value was 0.00401 ± 0.0027.
GGAGACCUUAGUAAACAACCUACUACCUCA: the “pre-steady-state target cleavage rate” value is 0.0245 ± 0.0059.
On to GGAGACCUAUGAUUACAACGUACAACCUCA, for which the “pre-steady-state target cleavage rate” value is 0.00532 ± 0.0027.
Turning to GGAGACCUAUGAUUACAACCUAAUACCUCA, the “pre-steady-state target cleavage rate” value was determined as 0.00387 ± 0.0022.
As for GGAGACCUAUGAUUACAACCUACCUACCUCA, the “pre-steady-state target cleavage rate” value was 0.00646 ± 0.0028.
Consider GGAGACCUAUGAUAUGUUCAUACUACCUCA, for which the “pre-steady-state target cleavage rate” value is less than 0.0001.
With GGAGACCUAUGAUAUGUUCCUACUACCAUCA, the “pre-steady-state target cleavage rate” value is less than 0.0001.
For the sequence GGAGACCUAUCUUUACAUCCUACUACCUCA, the “pre-steady-state target cleavage rate” value worked out at 0.104 ± 0.013.
As to GGAGACCUAACUAUACAUCCUUCUACCUCA, the “pre-steady-state target cleavage rate” value was 0.0117 ± 0.0069.
As to GGAGACCUUACAAUACAACCUACUAGCUCA, the “pre-steady-state target cleavage rate” value is 0.103 ± 0.013.
The value for GGAGACCUUACUAUACAACCUACUCCUCA was 0.00492 ± 0.0027; that for GGAGAGGAUACUAUACAAGGAACUACCUCA was 0.00442 ± 0.002; that for GGAGACCUAUGUAUACACCCUACUACCUCA was 0.0161 ± 0.0035.
With GGAGACCUAACUUUACAACCUACUACCUGA, the “pre-steady-state target cleavage rate” value was found to be 0.0891 ± 0.041.
Turning to GGAGACCUUACUAUAGAACGUACUACCUCA, the “pre-steady-state target cleavage rate” value came out at 0.0109 ± 0.0021.
Regarding GGAGACCUAUCUAUACAACCGACUACCUCA, the “pre-steady-state target cleavage rate” value is 0.0049 ± 0.003.
For GGAGACCUUACAAUACAACCUACUUCCUCA, the “pre-steady-state target cleavage rate” value was 0.0632 ± 0.014.
With GGAGACCUAUGAAUACGACCUACUACCUCA, the “pre-steady-state target cleavage rate” value is 0.00583 ± 0.0037.
Regarding GGAGACCUAUCUAUACAACGUACUUCCUCA, the “pre-steady-state target cleavage rate” value was found to be 0.0209 ± 0.0035.
Take GGAGUGGAUACUAUAGUUCCUACUACCUCA: the “pre-steady-state target cleavage rate” value was 0.169 ± 0.0095.
As for GGAGUGGAAACUAUACAACCUACUACGUCA, the “pre-steady-state target cleavage rate” value worked out at 0.0633 ± 0.012.
The value for GGAGACCUAACUAUACAACCUACAACCUCA was 0.108 ± 0.026.
With GGAGACCUAUCUAAACAACCUACUUCCUCA, the “pre-steady-state target cleavage rate” value worked out at 0.0303 ± 0.0063.

Source of the values: the supplement of paper PMC10338343.
